Screens from PubChem.
In the library only some 7.9% were active in any assay of this set; here they are far more common.
Lassa entry inh: inhibitors of Lassa virus binding or cell entry | Potency, µM (doses to about 37.9 µM), without a hit: top-dose activity change, negative = inhibition, hits mostly inhibitors | 300,000 tested, 1.2% active | AID 540256 | Lassa virus pseudotype entry inhibition, cell reporter; calls by dose curve; tested in HEK293 cells; note: potency is the fitted concentration of half-maximal effect; nearly all actives have a fitted effect of over 50% in size
Marburg entry inh: inhibitors of Marburg virus binding or cell entry | Marburg virus pseudotyped entry inhibition, cell reporter | Potency, µM (doses to about 37.8 µM), for the others: at the top dose activity change, negative = inhibition, usual class: inhibitors | 300,000 tested, 1.8% active | AID 540276; calls by dose curve; tested in HEK293 cells; note: potency is the fitted concentration of half-maximal effect
HCMV antiviral: inhibitors of human cytomegalovirus. activity change, negative = inhibition, % at 57.5 µM. 410,000 tested, 4.5% active. AID 1259415. HFF cells, HCMV-luciferase reporter, 72 h; hits give low values; in the data active = activity change below about -60%; inconclusive = no clear call, values can overlap the other calls; inactive = above about -39%
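Cell-based, HFFs, 1000 cells/well, 16 h 37C; cpds in DMSO + HCMV-luc, MOI 1 PFU/cell; 72 h 37C; OneGlo luminescence after 5 min RT; norm. to buffer vs Salinomycin 10uM.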
FMDV inh: blocks foot and mouth disease virus | FMDV antiviral cell-based qHTS | Potency, µM (titrated, usually from 57.9 µM), inactives show at the highest dose activity change, negative = inhibition, most hits filed as inhibitors | 410,000 tested, 1.2% active; calls by dose curve; tested in HEK293T cells; note: read-out not given here; potency is the fitted concentration of half-maximal effect; nearly all actives have a fitted effect of over 45% in size
HCV inhibitor: HCV inhibition. AID 651820. Potency, µM (doses to about 41.8 µM), inactives show at the top dose activity change, negative = inhibition, usual class: inhibitors. Huh7.5.1 HCVcc-Cre infection, luciferase reporter, 44 h. 340,000 tested, 3.4% active; active = well fitted inhibition curve with a large enough effect; inconclusive = small, poorly fitted or top-dose-only effect, or another doubt; inactive = no such curve, though single readings can be large or run the other way; note: potency is the fitted concentration of half-maximal effect
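Cells (1,000/well) were plated 4 h before compound, then infected with HCVcc-Cre virus (~0.5 moi). After 44 h further culture, infection was read as luciferase luminescence following a 15 min substrate incubation at room temperature.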
Starred values were filed as active, the others as inactive; ? = inconclusive; nt = not tested or not shown; ! = not active in a repeat; [ ] = another dose, or the depositor's remark. % is set by controls: 0 for no effect and ±100 for the full control effect.

SMILES	Lassa entry inh	Marburg entry inh	HCMV antiviral	FMDV inh	HCV inhibitor
CCN(CC)c1ccc(NC(=S)NC(=O)c2cccs2)cc1	nt	nt	-101*	6%	13µM*
CCOCc1cnc(C)nc1NCC(=O)c1c(C)[nH]c2ccccc12	-5%	?	-80*	18%	21%
CCOC(=O)c1c(C)[nH]c(C(=O)NCCc2ccc(OC)c(OC)c2)c1C	?	?	29	-20%	?
COc1cc(NC(=O)c2ccc(OCc3c(C)noc3C)c(OC)c2)cc(OC)c1	nt	nt	-3	?	?
CCCCOc1c(Cl)cc(C(=O)N2CCN(CC(=O)N3CCCC3)CC2)cc1OCC	5%	-41%	-29	-29%	10µM*
COc1ccc(OC)c(S(=O)(=O)N2CCC(C(=O)Nc3cccc(C)c3C)CC2)c1	0%	-7%	-22	-29%	-20%
CCOC(=O)C1=C(c2ccccc2)c2ccc(OC)cc2N(S(=O)(=O)C(F)(F)F)C1C(=O)OCC (stereo unspecified)	nt	nt	-2	?	2µM*
O=C1C=CC(=O)c2c(O)cccc21	nt	nt	nt	1%	nt
CCc1cccc(NC(=O)c2cc(S(=O)(=O)N3CCCCCC3)cn2C)c1	6%[46.1 µM]	nt	11	-25%	nt
C=CCC[C@H](Cc1ccc(F)cc1)C(=O)OC[C@H](C)NC(=O)[C@H](CC=C)CC(=O)NCCO	nt	nt	-69*	-14%	5%
COc1ccc(N(CC2CO2)S(=O)(=O)c2ccccc2)cc1 (stereo unspecified)	-18%[46.1 µM]	18%[46.1 µM]	-62*	-3%	10%
CC(C)CNC(=O)CSc1nc(-c2cccs2)cc(C(F)(F)F)n1	?	-26%[46.1 µM]	-68*	?	-28%
O=C(O)[C@@H]1CSC2c3ccccc3C(=O)N21 (stereo partly specified)	nt	nt	3	-9%	18%
CCCc1c(NC(=O)Nc2ccc(F)cc2)cnn1-c1ccccc1	nt	nt	-67*	5%	-19%
Cc1cccc(OCC(=O)Nc2cccc(C(=O)OCc3cc(=O)n4c(C)csc4n3)c2)c1	-25%[46.1 µM]	nt	-61*	-18%	nt
CC(=O)c1ccc(NC(=O)NC2CCCc3ccccc32)cc1 (stereo unspecified)	nt	nt	5	0%	?
CC[C@]12c3[nH]c4cc(-c5ccco5)ccc4c3CCN1C(=O)[C@@H](CC(=O)NCCC1=CCCCC1)C[C@@H]2C(=O)N1CCN(C(=O)c2ccco2)CC1	nt	5%	nt	?	15%
Cc1ccc(C(=O)NC2CCN(CC(=O)Nc3cccc([N+](=O)[O-])c3)CC2)cc1	-10%	0.79µM*	11	-8%	?
CC(=O)c1c(C)[nH]c(C(=O)OCC(=O)Nc2ccc(Cl)c(S(=O)(=O)N(C)C)c2)c1C	nt	nt	0	28µM*	4µM*
CSc1ccc(-c2sc(Nc3cccc4ccccc34)n[n+]2-c2ccccc2)cc1	nt	nt	-15	10%	8.9µM*
Cc1ccc(N=Cc2ccc(N(C)C)cc2)cc1	-3%	-3%	37	-14%	-7%
O=C(CCNS(=O)(=O)c1ccc2c(c1)CCN2C(=O)C1CC1)N1CCN(c2cccc(C(F)(F)F)c2)CC1	-21%[46.1 µM]	nt	-60*	?	nt
O=C1C=CN(C2OC(CO)C(O)C2O)C(=O)C1 (stereo unspecified)	nt	nt	-73*	-9%	nt
O=C(CSc1nc(-c2cccs2)cc(C(F)(F)F)n1)NCc1ccccc1	2%	-28%	-17	-13%	4µM*
Cc1nnc(N2C(=O)C(=O)/C(=C(\O)c3ccc4c(c3)CC(C)O4)C2c2ccccc2)s1 (stereo unspecified)	?	0%[46.1 µM]	-1	-13%	18%
SMILES	Lassa entry inh	Marburg entry inh	HCMV antiviral	FMDV inh	HCV inhibitor
CCOc1cccc2sc(N(CCN(CC)CC)C(=O)c3ccco3)nc12	8%[46.1 µM]	nt	0	-12%	nt
CCCCNC(=O)C1CCN(S(=O)(=O)c2cc(Br)cc3c2N(C(=O)CC)CC3)CC1	3%[46.1 µM]	14%[46.1 µM]	-7	-6%	nt
COC(=O)C1CCN(c2nc(CN(C)C3CCOC3)nc3cc(OC)c(OC)cc23)CC1 (stereo unspecified)	nt	nt	nt	-3%	nt
CCCc1nc(SCC(=O)N2CCCc3ccccc32)c2c(=O)n(C)c(=O)n(C)c2n1	nt	1%	nt	-24%	10µM*
Cc1cccc(N=C2NC(=O)/C(=C/C=C/c3ccco3)S2)c1	18µM*	?	14	9%	?
NC(CO)C(=O)NNCc1ccc(O)c(O)c1O (stereo unspecified)	?	5µM*!	?	-16%	-1%[8.37 µM]
CC(C)NC(=O)c1nnc2n1CCN(Cc1ccc(Cl)c(F)c1)C2	nt	nt	-1	nt	nt
CN(C)c1ccc(CNC(=O)c2cnc(N3CCN(Cc4cccc(C(F)(F)F)c4)C3=O)o2)cc1	nt	nt	-14	nt	nt
CCN1CCN(S(=O)(=O)c2ccc(OC)cc2)CC1	-19%	26%	4	-18%	8%
Cc1cc(C)cc(NC(c2cccc(Cl)c2)c2nnc(-c3ccccc3)o2)c1 (stereo unspecified)	-30%[46.1 µM]	?	-5	13%	nt
CC(=O)c1ccc(NC(=O)[C@@H]2CCCN2C2=NS(=O)(=O)c3ccccc32)cc1	nt	nt	-10	0%	9%
Cc1ccc(Cl)cc1-n1ncc2c(N3CCCCCC3)ncnc21	?	nt	-35	20µM*	nt
Cn1c(/C(C#N)=C/c2ccncc2)nc2ccccc21	nt	nt	12	16µM*	-2%
Cc1cc(Cl)c2oc(C(=O)NCCC3CCCCO3)c(C)c2c1 (stereo unspecified)	?	?	75	45%	25µM*
Oc1ccccc1CNn1cnnc1	6%	5%	-100*	-8%	27%
O=C1N/C(=C\c2ccccc2)c2ccccc21	10%	?	120	37%	7.1µM*
Cn1ncc2c(NCc3ccc(F)cc3)ncnc21	9%[46.1 µM]	nt	0	-9%	nt
CCCNC(=O)C1CCC(Cn2c(=O)c3sccc3n(Cc3cccc(OC)c3)c2=O)CC1 (stereo unspecified)	-11%[46.1 µM]	nt	-12	-15%	nt
CCCc1c(-c2ccc(O)cc2)nn(-c2ccc(O)cc2)c1-c1ccc(O)cc1	0.29µM*	?	nt	0%	?
CC1CCc2c(sc3ncnc(NCCN4CCOCC4)c23)C1 (stereo unspecified)	nt	-1%	-15	-15%	?
COc1ccccc1N1CCN(C(=O)C2CCCN(S(=O)(=O)c3ccc(C)cc3)C2)CC1 (stereo unspecified)	nt	nt	0	?	?
Cn1cnc(S(=O)(=O)N2CCC(C(=O)N3CCN(c4cccc(C(F)(F)F)c4)CC3)CC2)c1	-3%[46.1 µM]	nt	-32	-4%	nt
CCOC(=O)C1=C[C@@H](C(C)(C)C)N(S(=O)(=O)c2ccc(C)cc2)[C@H]1c1ccc(C)cc1	nt	nt	-76*	?	nt
CCOc1ccc(CCNC(=O)c2cc3c(=O)[nH]c4ccc(C)cc4c3s2)cc1OCC	10%[46.1 µM]	?	-2	0%	nt
COc1cccc(NC(=O)C2(C)CCN2C(=O)CC2CCCC2)c1 (stereo unspecified)	nt	nt	-16	-14%	nt
CC(=O)N1CCC2(CC1)OC(=O)C(C)=C2C(=O)NCc1cccc(Cl)c1	19%[46.1 µM]	nt	-1	-1%	nt
CCCCCCn1ccc(=N)cc1	?	13µM*	-80*	0%	0.79µM*
